# Measurements from ChEMBL document CHEMBL4888484, “Replenishing the malaria drug discovery pipeline: Screening and hit evaluation of the MMV Hit Generation Library 1 (HGL1) against asexual blood stage Plasmodium falciparum ,using a nano luciferase reporter read-out” (2022).
# Screen size: about 4,800 compounds; about 410 (8.5%) showed an effect of 50% or more. For the sample, strong results were picked, then their nearest neighbours and some compounds at random.
# Test system: Plasmodium falciparum
# Assay: Confirmatory screen in NF54 pLDH assay, in single point, at 2uM, 72h
# Format: functional, Erythrocyte
# Details: timepoint 72 hour
row,SMILES,% Inhibition [%]
1,COCCCn1c(NS(=O)(=O)c2ccc3ccccc3c2)c(S(=O)(=O)c2ccc(C)cc2)c2nc3ccccc3nc21,16
2,COCc1cc(C(=O)N[C@H](c2ccccc2)C2CCOCC2)no1,8
3,COc1cc(-c2nc3ccccc3s2)ccc1OCc1cccc2ccccc12,0
4,O=C(COc1ccccc1)Nc1ccc2c(c1)C(O)=Nc1cccnc1O2,64
5,O=C(NCC1CCCCC1O)c1cnn2ccncc12 (configuration not stated),-5
6,COc1ccccc1Cc1nnc2n1CCCC2,8
7,CCNc1nc(C)cc(Nc2ccc(NS(=O)(=O)c3c(C)noc3C)cc2)n1,100
8,N#Cc1nc2c(C#N)c(N)n(CCc3ccccc3)c2nc1C#N,92
9,Cc1nn(C)c(Cl)c1CNC[C@@H](c1ccsc1)N(C)C,9
10,COCCN(CC(N)=O)CC(=O)NCc1ccccc1F,9
11,CCNC(=O)C(=O)NCc1ccc(OC)cc1,-20
12,Cc1ccc(N2C[C@@H](c3nnc(NC(=O)Cc4ccc(Cl)cc4)o3)CC2=O)cc1,-18
13,Cc1cccc2sc(N3CCC[C@H](CNS(N)(=O)=O)C3)nc12,9
14,C[C@H](NC(=O)c1ccco1)c1cc2c(cc1Br)OCCCO2,-9
15,CC(C)C(=O)Nc1ccc(-c2cc(-c3ccc(NC(=O)C(C)C)cc3)nc(-c3ccncc3)n2)cc1,42
16,Cc1ccnc(N2CCN(S(=O)(=O)Cc3ccon3)CC2)c1,15
17,CN1c2cc(C(=O)N3CCN(c4ccccc4Cl)CC3)ccc2C(=O)N2CCCC[C@H]21,5
18,CCO[C@@]1(c2ccccc2)NC(=O)c2cc3c(cc21)OCCO3,-18
19,O=C(Cc1cccc2ccccc12)NC(C1CC1)C1CC1,-12
20,COc1ccc(-c2cc3c(N4CCN(Cc5ccc6c(c5)OCO6)CC4)nccn3n2)cc1OC,-2
21,CC(=O)c1nc2cc(F)c(N3CCOCC3)cc2nc1C,-13
22,CCN(CCN(C)C)C(=O)c1cccc(-c2ccc3nccc(N)c3c2)c1,96
23,CCCC[C@H](CC)C(=O)Nc1c(C)cccc1CC,-8

row,SMILES,% Inhibition [%]
1,CC(=O)N1CCN(c2nc3c(s2)C[C@@H](C(=O)NCc2ccccc2F)CC3)CC1,-22
2,Cc1cc2c(cc1C)N(CC(=O)Nc1ccc(C(F)(F)F)cc1)C(=O)CC(c1cccs1)=N2,-23
3,CC(C)(C)C(=O)NCCNC(=O)c1ccccn1,13
4,CCc1ccc(/C=C/c2c[nH]c3ccccc23)[n+](CC)c1,88
5,COc1ccc2c(c1)OC13CCN(C)CC1C2C(C(=O)c1ccccc1OC)C(=O)N3 (configuration not stated),10
6,Cc1cc(C)cc(NC(=O)Cc2nnc3ccc(C(=O)Nc4ccccc4)cn23)c1,8
7,C[C@H]1CCCN(S(=O)(=O)NCC(=O)Nc2ccccn2)C1,-14
8,C=C1C(C)C2C(Cc3c[nH]c4ccccc34)NC(=O)C23C(=O)CC(O)C(O)CC(C)C/C=C/C3C1O (configuration not stated),65
9,O=C(NCC(F)(F)F)Nc1ccc(CO)cc1,3
10,CC(C)(C)OC(=O)N1CCC(c2c(C(=O)Nc3ccc(Cl)cc3Cl)cnn2-c2cccc(F)c2)CC1,-3
11,CCc1ccccc1Nc1nc(C)c(C(=O)NCc2cccnc2)s1,-22
12,CN1CCN(Cc2cc3cc4c(cc3nc2-c2ccc(Cl)cc2)OCO4)CC1=O,51
13,CCOC(=O)[C@@H]1C(=O)Nc2cc(OC)ccc21,9
14,CC1(C)C(=O)NCCN1C(=O)c1ccc2nccnc2c1,9
15,Cn1cc(C(C(=O)O[C@@H]2C[C@@H]3CC[C@@]2(C)C3(C)C)c2cn(C)c3ccccc23)c2ccccc21,3
16,CC1(CCCCNC(=O)N2CC[C@H](S(C)(=O)=O)C2)OCCO1,6
17,CCc1ccsc1CN=C(N)NC1CCCCC1,-9
18,CCc1cccc(NC(=O)N2CCC3(CC2)C(=O)N(CC(=O)Nc2ccc(F)cc2)CN3c2ccccc2)c1,30
19,COc1ccc([C@@H]2c3[nH]c4ccc(OC)cc4c3CCN2C(=O)NCc2ccc(F)cc2)cc1,4
20,CCn1nccc1C(=O)NC1CCN(c2nnc3ccc(Cl)cn23)CC1,10
21,CC(=O)Nc1cccc(NC(=O)Cn2c(=O)n(CCc3cccs3)c(=O)c3ccccc32)c1,10
22,Cn1c(=O)c2c(nc3nc(N4CCOCC4)n(CC(=O)c4ccc(Cl)cc4)n32)n(C)c1=O,0
23,Cc1cccc(Oc2cc(N)cc(Oc3cccc(C)c3)c2)c1,8

row,SMILES,% Inhibition [%]
1,COc1ccc(OC)c(S(=O)(=O)N2C[C@H]3CCCC(=O)N[C@H]3C2)c1,9
2,Cc1ccc(Nc2c(C(=O)NCc3ccc(F)cc3)cnc3c2c(C)nn3C)cc1,-5
3,COCCN(CC1CN(Cc2ccccc2OC)CC1c1ccccc1OC)C(=O)COC (configuration not stated),0
4,O=C(Nc1cc(-c2onc3c2CCCC3)cc(C(F)(F)F)c1)c1cncc(Br)c1,95
5,CCOC(=O)CNc1ccc(F)c(Cl)c1,-3
6,Oc1cc(CC[C@H]2CCCCN2)cc(-c2cnc3ccccc3n2)c1,80
7,CCc1cc(O)nc(CN2CCCC2C(O)C(F)(F)F)n1 (configuration not stated),-4
8,CC(C)[C@H](NC(=O)c1ccc(Cl)cc1Cl)C(=O)O,-5
9,N#Cc1c(CN2CCOCC2)cc(=O)n2c1[nH]c1ccccc12,0
10,CC(=O)N1c2c(C)cccc2[C@@H](C)CC1(C)C,16
11,O=C(NC1CCN(Cc2ccco2)CC1)c1ccco1,-2
12,COc1ccccc1CN1COc2cc3c(cc2C1)OCO3,52
13,C[C@H]1CCC[C@@H](NCCc2ccccc2)CCC/C=C/c2cc(O)cc(O)c2C(=O)O1,72
14,CN(C)c1ccc(NN=C2N=NN=N2)cc1,3
15,Nc1c(-c2ccc(F)cc2)nsc1C(=O)NC1CCN(Cc2ccccc2)CC1,8
16,Cc1ccc(-n2c(=O)c3sccc3n(CC(=O)NCc3ccc(F)cc3F)c2=O)cc1C,-20
17,Cc1cc[n+]2c(-c3ccccc3)cc(-c3ccccc3)nc2c1,50
18,Cc1ccnc(Nc2ccc(N3CCNCC3)nn2)c1,65
19,Cc1cc(=O)n2ncc(C(=O)Nc3ccc(F)cc3F)c2[nH]1,10
20,Cc1ccnc(-n2nccc2NC(=O)[C@H](C)Oc2ccccc2)c1,0
21,Cc1ccc(C)c(-n2cnc(=O)n2[C@H]2CCN(C3CC3)C2=O)c1,51
